Screening data: PubChem BioAssay, several laboratories
TIM10 inh = inhibits growth of TIM10 yeast strain. S. cerevisiae TIM10 strain growth, BacTiter-Glo luminescence, 24 h. inhibition, % at 10 µM. actives 1.4% (n = 330,000);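 active = inhibition of 40% or more at the single tested concentration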;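 also: wild-type TIM10 isogenic control strain grown at permissive 25 °C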
Mot1-301 SUMO = inhibitors of SUMOylation pathway: yeast Mot1-301 growth rescue; S. cerevisiae Mot1-301 growth rescue, ATP luminescence, 38.5C; percent above DMSO median, 100 means doubled; growth rescue, % at 18.8 µM; actives 1% (n = 320,000);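 active = every valid replicate shows activation above 250% relative to neutral control wells; inactive = the rest, any valid replicate at or below 250%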;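 also: OY570 slx delta 5 strain wells were the positive control but not used for scaling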
tim10-1 inh = growth inhibitors of tim10-1 mutant yeast | S. cerevisiae tim10-1 ts strain growth, BacTiter-Glo, 24 h | inhibition, % at 20 µM | actives 2.2% (n = 330,000);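 active = inhibition of at least 40%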;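 also: mutant grown at 25 °C; 0% = DMSO wells with yeast and 100% = wells holding no yeast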
tim23-1 inh = tim23-1 yeast growth inhibition. S. cerevisiae tim23-1 growth, BacTiter-Glo luminescence, 24 h. inhibition, % at 20 µM. actives 1.3% (n = 330,000). AID 463212;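 active = growth inhibition of the mutant yeast at or above 50%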;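 also: temperature-sensitive mutant grown at 25 °C; plate controls were DMSO-treated mutant yeast for no effect and medium wells lacking yeast for full effect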
PfHsp90 yeast 2 = inhibits growth of yeast expressing Plasmodium falciparum Hsp90; S. cerevisiae expressing PfHsp90, BacTiter-Glo ATP, 48 h; yeast lacking PDR1 and PDR3 efflux regulators; inhibition, % at 9.4 µM; actives 0.32% (n = 310,000);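 active = every replicate shows inhibition above about 80%, whatever the replicate mean, limit read from the data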;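 also: 0% = DMSO neutral controls and 100% = 20 µM radicicol positive controls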
tim10-1 confirm = tim10-1 yeast growth inhibition, confirmed. shares compounds with tim10-1 inh. S. cerevisiae tim10-1 ts strain growth, BacTiter-Glo, 24 h. inhibition, % at 20 µM. actives 56% (n = 7,400);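 active = inhibition of yeast growth at or above a set limit in either of two repeat tests at 20 µM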;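 also: tim10-1 mutant grown at permissive 25 °C to find synthetic lethal compounds; 0% = DMSO yeast wells and 100% = medium wells without yeast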
tim10 confirm = confirmation of TIM10 yeast growth inhibitors. AID 463215. shares compounds with TIM10 inh. actives 63% (n = 4,600). S. cerevisiae tim10 strain growth, BacTiter-Glo luminescence, 24 h. inhibition, % at 10 µM;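 active = inhibition of yeast growth at or above a set limit in either of two replicates at 10 µM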;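 also: this counterscreen used the strain with wild-type TIM10; 0% = yeast with DMSO and 100% = medium wells lacking yeast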
tim23-1 confirm = confirmation of tim23-1 mutant yeast growth inhibitors. AID 463218. inhibition, % at 20 µM. actives 83% (n = 4,400). shares compounds with tim23-1 inh. S. cerevisiae tim23-1 growth, BacTiter-Glo luminescence, 24 h;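 active = inhibition above about 39% in either of two replicate wells at 20 µM, limit read from the data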;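 also: temperature-sensitive tim23-1 mutant grown at 25 °C; 0% = DMSO wells with yeast and 100% = medium wells without yeast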
An asterisk follows results filed as active; nt = not tested or not shown. A selection: hits, their analogues and other compounds. The true share with any hit is near 4.4%.

SMILES	TIM10 inh	Mot1-301 SUMO	tim10-1 inh	tim23-1 inh	PfHsp90 yeast 2	tim10-1 confirm	tim10 confirm	tim23-1 confirm
CCCc1cc(C(N)=O)c(NC(=O)c2cc(C)on2)s1	58*	-11	64*	48	16	54*	54*	nt
CCOc1ccc(CCNC(=O)COC(=O)c2ccc(OC(C)C)cc2)cc1OCC	7	25	20	23	21	nt	nt	nt
COc1ccccc1-c1nnc(SCC(=O)Nc2ccc3[nH]c(=O)[nH]c3c2)n1N	-8	-31	10	6	-15	nt	nt	nt
COc1ccc(Nc2nc(N)nc(CSC(=S)N3CCCCC3)n2)cc1	35	5	37	25	-5	nt	nt	nt
O=C(N/N=C\c1ccc([N+](=O)[O-])o1)C1COc2ccccc2O1 (centres undefined)	31	-15	57*	57*	-25	49*	nt	42*
COc1ccc(-c2csc(NC(=O)c3ccccc3F)c2C(=O)O)cc1	75*	39	81*	85*	28	75*	72*	86*
CN(CC(=O)Nc1cccc(F)c1)C(=O)c1ccc2c(c1)CC(c1ccccc1)OC2=O (centres undefined)	6	nt	-3	12	11	nt	nt	nt
COC(=O)C1=C(C)N(c2cc(C)cc(C)c2)/C(=C/c2ccco2)C1=O	39	-22	55*	54*	0	28	nt	50*
CC(=O)Oc1ccc2c(=O)c(-c3nc4ccccc4s3)coc2c1	86*	-17	69*	65*	nt	24	49*	72*
CCc1ccc(CN2CCN(S(=O)(=O)Cc3ccccc3)CC2)cc1	11	8	4	-1	14	nt	nt	nt
Cc1ccc(N(CC(=O)NCc2ccccc2)S(=O)(=O)c2c(C)noc2C)cc1	14	29	-11	5	-2	nt	nt	nt
COC(=O)C1=C[C@@H](C(=O)OC)[C@@H]2C3=C(C(=O)C2(C)C)[C@H](C)n2c(=O)n(-c4ccccc4)c(=O)n2[C@@H]3C1	-5	-3	-1	14	-2	nt	nt	nt
CN1CCCN(C(=O)c2ccc(Cl)s2)CC1	12	96	-1	1	6	nt	nt	nt
CNC(=O)c1c(NC(=O)C2=COCCO2)sc2c1CCC(C)C2 (centres undefined)	31	123	51*	56*	-25	23	nt	50*
Cc1cccc(C(=O)O/N=C(\N)Cc2ccc([N+](=O)[O-])cc2)c1	87*	5	40*	81*	2	58*	91*	91*
O=C1CC(=Nc2ccccc2)NN1c1ccccc1	49*	40	55*	59*	nt	45*	44*	76*
CCCc1ccc(C(=O)CN2C(=O)C(=O)N(C3CCCC3)C2=O)cc1	9	38	13	27	12	nt	nt	nt
Cc1ccc(-c2cc(C(=O)N3CCN(c4ccc(F)cc4)CC3)c3ccccc3n2)o1	27	27	44*	51*	-45	26	nt	44*
CC(C)(CN1CCCC1)NS(=O)(=O)c1ccccc1	-12	45	9	11	12	nt	nt	nt
N/C(Cc1cccc2ccccc12)=N\OC(=O)c1ccccc1F	61*	-14	55*	67*	-3	50*	71*	76*
CC1CN(C(=O)C(C)OC(=O)c2ccc3ncsc3c2)CC(C)O1 (centres undefined)	2	58	-12	-8	nt	nt	nt	nt
COC(=O)CC1=NN(c2ccccc2)C(=O)/C1=C\c1ccc(OC)cc1	18	-4	20	39	16	nt	nt	nt
O=c1c2c(nc(NCCO)n1CC1CCCCC1)-c1ccccc1CC21CCCC1	52*	-15	55*	43	4	37*	-35	nt
CCCCn1c(/C=C/c2ccco2)nc2ccccc21	22	12	26	31	-6	nt	nt	nt
[O-][N+]1=c2ccc(Nc3ccccc3)cc2=NC12CCCCC2	nt	7	nt	nt	-2	nt	nt	nt
SMILES	TIM10 inh	Mot1-301 SUMO	tim10-1 inh	tim23-1 inh	PfHsp90 yeast 2	tim10-1 confirm	tim10 confirm	tim23-1 confirm
COC(=O)c1ccc2c(c1)C(C)(C)C(/C=C/c1ccc(O)cc1)=[N+]2C	56*	7	67*	73*	42	64*	55*	68*
S=C(N/N=C/c1cccs1)NC1CC2CCC1C2 (centres undefined)	50*	2	48*	72*	5	46*	60*	58*
CCc1ccc(CN2CCC(n3nccc3NC(=O)c3cccc(F)c3)CC2)cc1	10	-22	15	9	2	nt	nt	nt
NNC(=O)c1nc(-c2ccccc2)cc(-c2ccccc2)n1	20	-2	42*	63*	-11	10	nt	67*
Cc1ccc(C)c(NC(=O)CSc2nnc(NC(=O)C3CC3)s2)c1	-17	4	-4	-19	5	nt	nt	nt
O=C(NCCc1ccccc1)C(c1cccs1)N(C(=O)CCl)c1ccc(Cl)cc1 (centres undefined)	56*	182	55*	53*	-22	54*	-23	58*
Cc1ccc([N+](=O)[O-])cc1NC(=O)c1cccnc1	-8	-15	-2	3	-13	nt	nt	nt
COc1ccc(N2CCN(c3ccc(S(=O)(=O)N(C(C)C)C(C)C)cn3)CC2)cc1	5	-21	-12	7	3	nt	nt	nt
CCCN(CC(=O)Nc1ccc(F)c(F)c1F)C(=O)c1cc([N+](=O)[O-])ccc1N1CCOCC1	2	2	3	15	11	nt	nt	nt
Cc1ccc(-c2cc(-c3ccccc3C)[nH]n2)c(O)c1	49*	18	48*	74*	-16	58*	57*	54*
CC12CCC(C(=O)N(CSC(=S)N/N=C\c3ccccc3O)C1=O)C2(C)C (centres undefined)	44*	607	47*	66*	8	24	38*	57*
COC(=O)c1ccc2[nH]c3c(c2c1)CC(C)CC3 (centres undefined)	19	-14	24	40	-53	nt	nt	nt
CCn1c(O)c(N=NC(=O)C(O)c2ccccc2)c2ccccc21 (centres undefined)	9	560	17	8	4	nt	nt	nt
O=C(O)c1cc(S(=O)(=O)N2CCCCCC2)ccc1Cl	-12	55	7	1	-9	nt	nt	nt
O=C(Nc1ccc(OCC(F)(F)C(F)F)c(C(F)(F)F)c1)c1ccc(Cl)cc1	58*	9	53*	30	68	35*	-10	nt
CN1CCN(C2=Cc3cc(Cl)ccc3Sc3cc(F)ccc32)CC1	-15	31	57*	78*	-5	40*	nt	67*
C[C@@H]1CN([C@H](C)CO)C(=O)c2cc(NS(=O)(=O)c3cn(C)cn3)ccc2O[C@@H]1CN(C)S(C)(=O)=O	-5	-10	-14	-3	10	nt	nt	nt
COc1cccc(CN(C)C(=O)C23CC4CC(CC(C4)C2)C3)c1	19	-7	17	38	13	nt	nt	nt
CCN(CC)CCN(C(=O)c1ccc(S(=O)(=O)N(C)C2CCCCC2)cc1)c1nc2ccc(OC)cc2s1	48*	17	59*	42	0	42*	38*	nt
